Screening results (PubChem BioAssay)
This is a sample that favours compounds with a hit; in the whole collection about 7.8% have one here.
Shh pathway inh – blocks Sonic Hedgehog signaling; Shh-LIGHT2 Gli-luciferase reporter, 30 h; inhibition, % (concentration not given with the values); 22,000 tested, 2.1% active; AID 2313;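 active means mean inhibition across valid replicates above about 65%, limit read from the data; inconclusive means mean under the limit, yet half or more replicates past it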;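 further: pathway switched on by Shh-conditioned medium diluted 1 in 25 in low serum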
NOMO-1 viab – STK33 inhibitor candidate reducing NOMO-1 cell viability | AID 2330 | inhibition, % (concentration not given with the values) | NOMO-1 AML viability, CellTiter-Glo luminescence, 72 h | 37,000 tested, 7.5% active; in the data active means inhibition above about 80%; inconclusive means no clear call, values can overlap the other calls
MITF inh – inhibitors of MITF. TRPM1 promoter luciferase, luminescence, 24 h. inhibition, % (test concentration not listed). 37,000 tested, 0.28% active; in the data active means inhibition above about 85%; inconclusive means no clear call, values can overlap the other calls; inactive means below about 68%;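 further: human melanocyte line stably carrying TRPM1 promoter luciferase reporter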
* = called active by the depositor; ? = inconclusive; / = no result shown.

SMILES | Shh pathway inh | NOMO-1 viab | MITF inh
CCOC(=O)Nc1ccc2c(c1)N(C(=O)CCN1CCOCC1)c1ccccc1CC2 | / | -3.9 | -2.1
C[C@@H]1CN([C@H](C)CO)C(=O)c2cccc(NC(=O)Nc3ccc(F)cc3)c2O[C@@H]1CN(C)S(=O)(=O)c1ccc(F)cc1 | 17.2 | 27.8 | -3.6
C[C@@H]1CN([C@H](C)CO)C(=O)Cc2cc(NC(=O)Nc3ccc(F)cc3)ccc2O[C@@H]1CN(C)Cc1ccc(-c2ccccc2)cc1 | 35.9 | 49.6 | 5.7
C[C@H]1CN([C@@H](C)CO)C(=O)c2cc(N(C)C)ccc2O[C@@H]1CN(C)Cc1ccc(Cl)c(Cl)c1 | -2.8 | 45.9 | 3.0
CC(Oc1cccc(Cl)c1)c1nc(-c2cccnc2)no1 (stereo unspecified) | / | 40.9 | -46.8
CC(=O)c1cccc(NC(=O)Nc2nn(Cc3c(F)cccc3Cl)cc2Br)c1 | / | 106.0* | 22.9
Nc1cc(N)nc(SCC(=O)Nc2cccc(C(F)(F)F)c2)n1 | / | 16.7 | 9.6
Cc1ccccc1OCC(=O)Nc1cccc(NC(=O)c2ccc(C(C)(C)C)cc2)c1 | / | 33.4 | 2.8
Cc1cccc(OCC(=O)Nc2ccc(Cl)c(-c3nc4ccccc4o3)c2)c1 | / | 77.3 | 0.6
O=C(CC1(O)C(=O)Nc2ccccc21)c1ccc(NC(=O)C2CC2)cc1 (stereo unspecified) | / | 20.1 | -63.7
On1onc2c3cc(-c4ccccc4)nc3ccc21 | 99.3* | 114.8* | 40.7
C[C@@H]1CCCCO[C@H](CN(C)CC2CCCCC2)[C@@H](C)CN([C@H](C)CO)C(=O)c2cc(NC(=O)Nc3ccc(F)cc3)ccc2O1 | -19.9 | 65.7 | -10.2
C=C1C(=O)O[C@H]2[C@H]1[C@@H](OC(=O)C(C)(O)C(C)Cl)C(OC(C)=O)/C(C(=O)OC)=C\CC[C@@]1(C)O[C@H]21 (stereo partly specified) | 73.0* | 119.5* | -9.5
C[C@@H]1CN([C@H](C)CO)C(=O)Cc2cc(NC(=O)Cc3cn(C)c4ccccc34)ccc2O[C@@H]1CN(C)Cc1ccc(Oc2ccccc2)cc1 | 31.5 | 115.8* | 20.7
O=C(O)CC(C(=O)Nc1ccc(Cl)cc1)N1CCCCC1 (stereo unspecified) | / | -8.0 | -6.0
O=C(CN1C(=O)c2ccccc2S1(=O)=O)Nc1cccc(Br)c1 | / | 5.9 | -4.9
C[C@@H]1CN([C@@H](C)CO)C(=O)c2cccc(N(C)C)c2O[C@@H]1CN(C)Cc1ccc(C(=O)Nc2ccccc2N)cc1 | / | 127.7* | 12.2
COc1cc2c(cc1NC(=O)CSc1nnc(-c3cnccn3)n1-c1ccccc1)oc1ccccc12 | / | 53.1 | 43.1
CCc1cccc(CC)c1NC(=S)Nc1ccc(C)cc1 | -3.4 | 33.5 | 3.1
C[C@@H]1CCCCO[C@@H](CN(C)C(=O)Nc2cccc3ccccc23)[C@@H](C)CN([C@H](C)CO)C(=O)c2cc(NS(=O)(=O)c3ccc(F)cc3)ccc2O1 | -19.4 | 50.1 | 30.6
CC(NS(=O)(=O)c1ccccc1)C(=O)Nc1ccccc1F (stereo unspecified) | / | -4.8 | 4.5
CC1CCC(C(C)C)C(=O)/C1=C/c1ccc(N(C)C)cc1 (stereo unspecified) | / | 62.9 | -32.8
Cc1cc2ncc(-c3ccccc3)nc2cc1C | -152.4 | 19.5 | 18.3
C[C@@H]1CN([C@H](C)CO)C(=O)c2cccc(NS(=O)(=O)c3ccc(Cl)cc3)c2O[C@@H]1CN(C)Cc1ccc(C(=O)Nc2ccccc2N)cc1 | / | 125.6* | -0.1
C[C@H]1CN([C@@H](C)CO)C(=O)c2cccc(NC(=O)Nc3ccc(F)cc3)c2O[C@H]1CN(C)Cc1ccc2c(c1)OCO2 | -37.9 | 29.6 | 19.4
SMILES | Shh pathway inh | NOMO-1 viab | MITF inh
COCc1nc2ccccc2n1CCOc1ccc(Cl)cc1Cl | / | 32.6 | 6.3
CCC(=O)Nc1nonc1-c1nc2ccccc2n1Cc1cc(OC)ccc1C | / | 129.6* | 40.4
CC1=CC(C)(C)N2C(=O)C(=O)c3cc(OC(=O)CN4C(=O)c5cccc6cccc(c56)C4=O)cc1c32 | / | 119.0* | -38.9
CC(=O)OC[C@]12[C@H](OC(C)=O)[C@H](OC(C)=O)[C@@H]3[C@@H](OC(C)=O)[C@@]14O[C@@]3(C)COC(=O)c1ncccc1CC[C@H](C)C(=O)O[C@@H]([C@H](O)[C@@H]2OC(=O)c1ccccc1)[C@]4(C)O | 32.6 | 117.1* | 50.0
C/C=C/C1=C(Cl)C(=O)[C@@H](O)[C@@]1(O)C(=O)OC | 47.6 | 107.5* | 23.2
COc1ccc(S(=O)(=O)Nc2ccc3c(c2)C(=O)N([C@H](C)CO)C[C@H](C)[C@H](CN(C)Cc2ccc(-c4ccccc4)cc2)O3)cc1 | 45.5 | 23.9 | 5.1
O=C(Nc1ccc(I)cc1C(=O)NCCN1CCOCC1)c1cccnc1 | / | 17.5 | -16.0
C[C@@H]1CN([C@@H](C)CO)C(=O)Cc2cc(NS(=O)(=O)c3ccc(F)cc3)ccc2O[C@@H]1CN(C)Cc1ccc(Cl)c(Cl)c1 | 18.0 | 95.8* | 2.8
Cc1ccc(Cl)cc1NC(=O)C(C)n1nc(C)c([N+](=O)[O-])c1C (stereo unspecified) | / | 2.7 | 1.5
C[C@H]1CN([C@@H](C)CO)C(=O)c2cc(N(C)C)ccc2O[C@H]1CN(C)Cc1ccc(C(=O)Nc2ccccc2N)cc1 | / | 109.9* | 13.8
Cc1ccc2oc(C(=O)Nc3sc4c(c3C(=O)NCc3ccco3)CCC4)c(C)c2c1 | / | 120.3* | -42.5
CC(C)C(=O)Nc1cccc(-c2nc3ccccc3c(=O)o2)c1 | -17.5 | 28.2 | 6.9
C[C@H]1CN([C@@H](C)CO)C(=O)c2cc(NS(=O)(=O)c3ccc(Cl)cc3)ccc2O[C@H]1CN(C)Cc1ccc(C(=O)Nc2ccccc2N)cc1 | / | 110.9* | 20.7
COc1cc(/C=C/c2cc(O)cc(O)c2)ccc1O[C@@H]1O[C@H](CO)[C@@H](O)[C@H](O)[C@H]1O | 4.3 | 27.8 | -52.5
C[C@@H]1CN([C@@H](C)CO)C(=O)c2cc(N(C)C)ccc2O[C@@H]1CN(C)Cc1ccc(Oc2ccccc2)cc1 | 43.4 | 89.8* | 10.1
Cc1cccc(C)c1OCC(=O)Nc1cccnc1 | / | 31.8 | -12.3
C[C@@H]1CN([C@@H](C)CO)C(=O)c2cccc(NS(=O)(=O)c3ccc(Cl)cc3)c2O[C@@H]1CN(C)Cc1ccc(C(=O)O)cc1 | -66.8 | -2.8 | -3.9
COc1ccc(CN(C)C[C@H]2OCCCC[C@@H](C)Oc3ccc(NC(=O)Nc4ccc(C(F)(F)F)cc4)cc3C(=O)N([C@H](C)CO)C[C@@H]2C)cc1 | ? | 85.1* | -28.7
COc1ccc(NC(=O)Nc2ccc3c(c2)C(=O)N([C@H](C)CO)C[C@H](C)[C@H](CN(C)Cc2ccc(C(F)(F)F)cc2)OCCCC[C@@H](C)O3)cc1 | 47.0 | 121.8* | 19.8
Cc1cccc(NC(=O)C(=O)NCCCO)c1 | / | 22.1 | -55.0
CCOC(=O)c1c(CN(CC)CC)oc2ccc(OC)cc12 | 28.4 | 8.1 | -2.3
Cc1cccc(OCCCC(=O)Nc2ccccc2[N+](=O)[O-])c1C | / | 37.7 | -7.6
CCCCC[C@H](O)/C=C/[C@H]1C=CC(=O)[C@@H]1C/C=C\CCCC(=O)O | -13.5 | 40.9 | -9.0
CC(C)(C)C(=O)COc1cccc(NC(=O)c2ccc([N+](=O)[O-])cc2)c1 | / | 34.5 | 35.1
CCc1cccc(OCC(=O)Nc2ccc(OC)cc2[N+](=O)[O-])c1 | / | 10.7 | -81.6
COc1ccccc1-n1nnnc1SCC(=O)Nc1cc(OC)c(OC)c(OC)c1 | / | 26.8 | 28.7
C[C@@H]1CCCCO[C@@H](CN(C)CC2CCCCC2)[C@@H](C)CN([C@H](C)CO)C(=O)c2cc(NC(=O)Nc3ccccc3)ccc2O1 | 19.6 | 122.5* | 18.8
O=C(CCN1C(=O)c2ccc([N+](=O)[O-])cc2C1=O)Nc1cccc(I)c1 | / | 13.5 | -15.1
